# Assay results reported in PubChem BioAssay (EPA / NIEHS).
# The source made the active and inactive calls. The calls were made as follows: active = hit-call score of the fitted dose curve at least 0.9, where 1 is the maximum; inactive = score below 0.9.
# Legend:
# [1] = BSK_BT_PBMCCytotoxicity: PBMC Cytotoxicity Assessment in the BioMAP Diversity Plus: BT Assay (AID 2284225); conditions: primary human B cells with PBMC;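 also: PBMC viability measured by Alamar Blue dye reduction fluorescence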
# In short: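 PBMC (75,000/well) pretreated with compound 1 h, then activated with SEB and TSST-1 (20 ng/mL each final), incubated 90 h; Alamar Blue added 6 h, fluorescence read at 546/580 nm. Fitted relative to DMSO.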
# [2] = read-out: Secreted IgG (sIgG), gene 3500; experiment: BSK_BT_sIgG: BioMAP Diversity Plus: BT Assay for Secreted IgG (sIgG) Biomarker Activity (AID 2284226); conditions: primary human B cells with PBMC
# In short: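 Read-out: ELISA for secreted IgG after 24 h of chemical exposure in a B cell plus PBMC co-culture. Values reflect upward-direction fitting against DMSO negative controls.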
# [3] = BSK_BT_Bcell_Proliferation: Viability Assessment in the BioMAP Diversity Plus: BT Assay for B cell Proliferation (AID 2284227); conditions: primary human B cells with PBMC
# In short: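 Using a human primary B cell–PBMC co-culture, the assay measures total protein by sulforhodamine B absorbance as a gauge of proliferation after 72 h. Analysis followed the positive fitting direction with DMSO as baseline.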
# [4] = read-out: Interleukin 6 (IL6), IL6 (gene 3569); experiment: BSK_BT_xIL6: BioMAP Diversity Plus: BT Assay for Interleukin 6 (IL6) Biomarker Activity (AID 2284228); conditions: primary human B cells with PBMC
# In short: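 Readout: secreted IL-6 via Luminex xMAP multiplex, 24 h post-dosing. System: primary human B cells co-cultured with PBMC. Signal change scored relative to DMSO vehicle, positive fitting direction.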
# [5] = read-out: Interleukin 17A (IL17A), IL17A (gene 3605); experiment: BSK_BT_xIL17A: BioMAP Diversity Plus: BT Assay for Interleukin 17A (IL17A) Biomarker Activity (AID 2284229); conditions: primary human B cells with PBMC
# In short: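 Luminex xMAP readout of secreted IL-17A; human B cell + PBMC co-culture; 24 h post-dose; positive-direction fit vs DMSO negative control.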
# [6] = read-out: Tumor necrosis factor (Homo sapiens) (UniProt P01375); experiment: BSK_BT_xTNFa: BioMAP Diversity Plus: BT Assay for Tumor necrosis factor alpha (TNF-alpha) Biomarker Activity (AID 2284230); conditions: primary human B cells with PBMC
# In short: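 Endpoint derived in the positive direction versus DMSO vehicle. Cells: B cells together with PBMC, exposed 24 h before TNF-alpha in the medium was read on the Luminex xMAP platform.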
# [7] = read-out: Vascular cell adhesion molecule 1 (VCAM1), VCAM1 (gene 7412); experiment: BSK_MyoF_VCAM1: BioMAP Diversity Plus: MyoF Assay for Vascular cell adhesion molecule 1 (VCAM1) Biomarker Activity (AID 2284231); conditions: primary human lung fibroblasts
# In short: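 MyoF system, lung fibroblasts; 24 h post-dose; VCAM-1 by ELISA; gain-of-signal fit vs DMSO baseline.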
# [8] = UKN4_HCS_LUHMES_cell_viability: Viability Assessment in the University of Konstanz (UKN) Leist Lab Neurite Outgrowth Assay in human LUHMES cells (UKN4) (AID 2284232)
# In short: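 Fluorescence intensity from high-content imaging of Hoechst H-33342/calcein-AM-stained cells served as the viability read-out. Human LUHMES precursors were differentiated 2 days, replated and treated 24 h; curves were fitted bidirectionally against DMSO.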
# [9] = UKN2_HCS_IMR90_cell_viability: Viability Assessment in the University of Konstanz (UKN) Leist Lab Neural Crest Cell Migration Assay in human induced IMR90 Pluripotent Stem Cells (UKN2) (AID 2284233);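 also: viability of neural crest cells differentiated from IMR90 iPSC measured by calcein-AM fluorescence imaging; cells exposed to compound for 24 h after a 24 h migration phase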
# In short: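 iPSC-derived (IMR90) neural crest cells seeded around silicone stoppers on PLO/laminin/fibronectin; after 24 h migration in N2-S with EGF/FGF, chemical added for 24 h. Calcein-AM/Hoechst stained 30 min, high-content imaged; bidirectional fit versus DMSO.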
# Sequence of Tumor necrosis factor (Homo sapiens) (P01375 whole entry, looked up): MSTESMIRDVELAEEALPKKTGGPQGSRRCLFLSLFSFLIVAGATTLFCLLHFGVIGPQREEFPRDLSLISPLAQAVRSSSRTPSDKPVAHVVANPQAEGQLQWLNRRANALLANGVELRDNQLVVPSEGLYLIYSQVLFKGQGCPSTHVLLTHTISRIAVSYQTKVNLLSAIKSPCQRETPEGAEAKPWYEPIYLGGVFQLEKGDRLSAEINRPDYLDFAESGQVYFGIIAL
structure (smiles),measurement,setting,value
O=C(CCl)NCO,outcome,[1],inactive
same,outcome,[2],inactive
same,outcome,[3],inactive
same,outcome,[4],inactive
same,outcome,[5],inactive
same,outcome,[6],inactive
Cc1c([N+](=O)[O-])c(C)c([N+](=O)[O-])c(C(C)(C)C)c1[N+](=O)[O-],outcome,[1],inactive
same,outcome,[2],inactive
same,outcome,[3],inactive
same,outcome,[4],inactive
same,outcome,[5],inactive
same,outcome,[6],inactive
same,AC50,[7],20 µM (active)
COCC(=O)N(c1c(C)cccc1C)[C@H](C)C(=O)OC,outcome,[1],inactive
same,outcome,[2],inactive
same,outcome,[3],inactive
same,outcome,[4],inactive
same,outcome,[5],inactive
same,outcome,[6],inactive
same,outcome,[7],inactive
CCOP(=O)(OCC)OC(=CCl)c1ccc(Cl)cc1Cl,outcome,[1],inactive
same,AC50,[2],20 µM (active)
same,outcome,[3],inactive
same,AC50,[4],10.4 µM (active)
same,outcome,[5],inactive
same,outcome,[6],inactive
same,AC50,[7],31.2 µM (active)
CCC(C)(C#N)N=NC(C)(C#N)CC (configuration not stated),outcome,[1],inactive
same,outcome,[2],inactive
same,outcome,[3],inactive
same,outcome,[4],inactive
same,outcome,[5],inactive
same,outcome,[6],inactive
CCOP(=O)(OCC)SCCSCC,outcome,[1],inactive
same,outcome,[2],inactive
same,outcome,[3],inactive
same,outcome,[4],inactive
same,outcome,[5],inactive
same,outcome,[6],inactive
same,outcome,[7],inactive
c1ccc2sc(SNC3CCCCC3)nc2c1,AC50,[1],30.8 µM (active)
same,AC50,[2],32 µM (active)
same,AC50,[3],29.3 µM (active)
same,outcome,[4],inactive
same,AC50,[5],20 µM (active)
same,AC50,[6],37.6 µM (active)
[Cl][Sn]([c]1ccccc1)([c]1ccccc1)[c]1ccccc1,AC50,[1],0.617 µM (active)
same,AC50,[2],0.313 µM (active)
same,AC50,[3],0.423 µM (active)
same,AC50,[4],0.456 µM (active)
same,AC50,[5],0.204 µM (active)
same,AC50,[6],0.495 µM (active)
Nc1c(Oc2ccccc2)cc(O)c2c1C(=O)c1ccccc1C2=O,outcome,[1],inactive
same,outcome,[2],inactive
same,outcome,[3],inactive
same,outcome,[4],inactive
same,outcome,[5],inactive
same,outcome,[6],inactive
same,outcome,[7],inactive
Cc1ccc(OP(=O)(Oc2ccc(C)cc2C)Oc2ccc(C)cc2C)c(C)c1,AC50,[1],5.32 µM (active)
same,AC50,[2],15.4 µM (active)
same,AC50,[3],20 µM (active)
same,AC50,[4],11.7 µM (active)
same,AC50,[5],20 µM (active)
same,AC50,[6],20 µM (active)
C#CCOC(=O)/C=C(C)/C=C/CC(C)CCCC(C)C (configuration not stated),outcome,[1],inactive
same,AC50,[2],20 µM (active)
same,outcome,[3],inactive
same,outcome,[4],inactive
same,outcome,[5],inactive
same,outcome,[6],inactive
O=S(=O)(C(Cl)(Cl)Cl)C(Cl)(Cl)Cl,AC50,[1],3.65 µM (active)
same,AC50,[2],2.2 µM (active)
same,AC50,[3],2.48 µM (active)
same,AC50,[4],3.85 µM (active)
same,AC50,[5],3.08 µM (active)
same,AC50,[6],4.36 µM (active)
O=S1OC[C@@H]2[C@H](CO1)[C@]1(Cl)C(Cl)=C(Cl)[C@@]2(Cl)C1(Cl)Cl (some centres not stated),AC50,[8],27 µM (active)
same,outcome,[9],inactive
CC(C)N(C(=O)CCl)c1ccccc1,AC50,[1],20 µM (active)
same,AC50,[2],7.82 µM (active)
same,AC50,[3],9.93 µM (active)
same,AC50,[4],12.3 µM (active)
same,AC50,[5],5.91 µM (active)
same,AC50,[6],12 µM (active)
same,AC50,[7],2.36 µM (active)
CC(C=O)Cc1ccc2c(c1)OCO2 (configuration not stated),outcome,[1],inactive
same,outcome,[2],inactive
same,outcome,[3],inactive
same,outcome,[4],inactive
same,outcome,[5],inactive
same,outcome,[6],inactive
O=C1C=CC(=O)c2ccccc21,AC50,[1],0.686 µM (active)
same,AC50,[2],0.251 µM (active)
same,AC50,[3],0.825 µM (active)
same,AC50,[4],0.499 µM (active)
same,AC50,[5],0.482 µM (active)
same,AC50,[6],0.812 µM (active)
OC(Cc1ccccc1Cl)(Cn1cncn1)C1(Cl)CC1 (configuration not stated),outcome,[1],inactive
same,AC50,[2],20 µM (active)
same,outcome,[3],inactive
same,outcome,[4],inactive
same,outcome,[5],inactive
same,outcome,[6],inactive
CCN(CC)C(=O)C(Cl)=C(C)OP(=O)(OC)OC,outcome,[1],inactive
same,outcome,[2],inactive
same,outcome,[3],inactive
same,outcome,[4],inactive
same,outcome,[5],inactive
same,outcome,[6],inactive
Cc1cc(C(C)(C)c2ccc(O)c(C)c2)ccc1O,outcome,[1],inactive
same,AC50,[2],10 µM (active)
same,outcome,[3],inactive
same,outcome,[4],inactive
same,outcome,[5],inactive
same,outcome,[6],inactive
NC(=O)CCl,outcome,[1],inactive
same,outcome,[2],inactive
same,outcome,[3],inactive
same,outcome,[4],inactive
same,outcome,[5],inactive
same,outcome,[6],inactive
O=S(=O)(c1ccc(Cl)cc1)c1cc(Cl)c(Cl)cc1Cl,outcome,[1],inactive
same,AC50,[2],20 µM (active)
same,AC50,[3],30.1 µM (active)
same,outcome,[4],inactive
same,outcome,[5],inactive
same,outcome,[6],inactive
CNC(=O)CSP(=O)(OC)OC,outcome,[8],inactive
same,outcome,[9],inactive
CCOC(=O)CCN(SN(C)C(=O)Oc1cccc2c1OC(C)(C)C2)C(C)C,AC50,[1],25.9 µM (active)
same,AC50,[2],27.5 µM (active)
same,AC50,[3],28.9 µM (active)
same,AC50,[4],33.4 µM (active)
same,AC50,[5],26.5 µM (active)
same,AC50,[6],36.7 µM (active)
Oc1c(Br)cc(Br)cc1Br,outcome,[1],inactive
same,outcome,[2],inactive
same,outcome,[3],inactive
same,outcome,[4],inactive
same,outcome,[5],inactive
same,outcome,[6],inactive
same,AC50,[7],15.4 µM (active)
CCCCN(CCCC)C(=S)[S-].CCCCN(CCCC)C(=S)[S-].[Ni+2],outcome,[1],inactive
same,AC50,[2],2.66 µM (active)
same,outcome,[3],inactive
same,outcome,[4],inactive
same,outcome,[5],inactive
same,outcome,[6],inactive
same,outcome,[7],inactive
O=[N+]([O-])c1cccc2ccccc12,outcome,[1],inactive
same,outcome,[2],inactive
same,outcome,[3],inactive
same,outcome,[4],inactive
same,outcome,[5],inactive
same,outcome,[6],inactive
Cc1cc(Cl)ccc1N,outcome,[1],inactive
same,outcome,[2],inactive
same,outcome,[3],inactive
same,outcome,[4],inactive
same,outcome,[5],inactive
same,outcome,[6],inactive
